The panel holds about 83,000 compounds, 20% with a hit somewhere; the sample as a whole holds those more often.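 For each line, cells grew in 96-well plates with the test compound present at a single concentration for 48 hours.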 A number with no mark means an inactive call. Active and inactive are the calls of the source. Rule for the calls: active = growth percent below 10; inactive = the rest.
Columns and labels:
Experiment in all cases: NCI-60 one-dose screen, 48 h (100 = growth as untreated, 0 = no growth, -100 = all killed)
Conditions in all cases: 10 µM unless noted
HCT-15 colon = tested on: HCT-15 colon
HT29 colon = tested on: HT29 colon
SNB-75 CNS = tested on: SNB-75 CNS
SNB-19 CNS = tested on: SNB-19 CNS
U251 CNS = tested on: U251 CNS
PC-3 prostate = tested on: PC-3 prostate
SK-MEL-5 melanoma = tested on: SK-MEL-5 melanoma
UACC-62 melanoma = tested on: UACC-62 melanoma
LOX IMVI melanoma = tested on: LOX IMVI melanoma
SK-MEL-28 melanoma = tested on: SK-MEL-28 melanoma

SMILES | growth (HCT-15 colon) | growth (HT29 colon) | growth (SNB-75 CNS) | growth (SNB-19 CNS) | growth (U251 CNS) | growth (PC-3 prostate) | growth (SK-MEL-5 melanoma) | growth (UACC-62 melanoma) | growth (LOX IMVI melanoma) | growth (SK-MEL-28 melanoma)
O=C(Nc1ccccc1)c1cc2ccccc2s1 | 63.9% | 104% | 92.9% | 99.7% | 89.4% | 82% | 56.7% | 67.1% | 83.4% | 
O/N=C/c1ccncc1 | 104% | 94.5% | 96.2% | 122% | 102% | 95.9% | 105% | 111% | 100% | 
C=C1C(=O)O[C@H]2[C@H]1CC/C(COC(=O)NCc1[nH]nc3ccccc13)=C\CC[C@@]1(C)O[C@@H]21 | 5.35% (active) | -32.6% (active) | 64.9% | 67.8% | 27.5% | 28.8% | 25.7% | 16.5% | -17.2% (active) | 
CC(C)CCSc1nc(Nc2ccccc2)c(C#N)c(-c2ccc(F)cc2)n1 | 71.7% | 49.9% | 42.1% | 53% | 14% | 59.1% | 96.6% | 82.4% |  | 
c1ccc(CCn2cccc2)nc1 | 119% | 114% | 95.1% | 105% | 103% | 98.9% | 109% | 97.9% | 98.6% | 
CSC1=N/C(=C\c2cccc(OCc3ccc(Cl)cc3)c2)C(=O)N1 | 81.4% | 76.7% | 82.5% | 90.4% | 84.5% | 76% | 77.7% | 70.4% | 84.2% | 
CCCCCCCC/C=C\CCCCCCCC(=O)OCCCCCC | 101% | 109% | 117% | 112% | 97.1% | 91.5% | 108% | 110% | 98.8% | 122%
COc1cccc(-c2nc3sccn3c2-c2ccnc(NCCN3CCCNS3(=O)=O)n2)c1 | 97.1% | 45.2% | 88.4% | 127% | 112% | 94.4% | 80.8% | 9.99% (active) | 35% | 
COc1cc(C2CC(c3ccccc3)=NN2C=O)ccc1Oc1nc2c(c(=O)n(C)c(=O)n2C)n1C (stereo unspecified) | 87.9% | 69.9% | 92% | 61.9% | 86.5% | 72.8% | 59.2% | 86.2% | 55% | 
CCOC(=O)c1cc(N)nc2ccccc12 | 107% | 97.4% | 112% | 106% | 103% | 104% | 106% | 108% | 96.7% | 123%
O=C(Nc1cccc(Cl)c1)Nc1ccccc1Cl | 93.6% | 80.8% | 89.4% | 102% | 87.3% | 57.1% | 102% | 63.7% | 89.1% | 95.4%
Cc1c(C(=O)CCl)c(=O)n(-c2ccccc2)n1C | 40% | 36.2% | 76.3% | 94.5% | 65.8% | 55.5% | 87.9% | 74.1% | 62% | 65%
C=CCOC(=O)C1=C(C)NC2=C(C(=O)CC(C)(C)C2)C1c1ccc(OC)cc1 (stereo unspecified) | 105% | 102% | 81.2% | 92.2% | 103% | 88.3% | 108% | 81.1% | 102% | 104%
COc1cc(OC)c2sc(-c3ccc(-n4cncc4-c4ccc(OC)c(N)c4)cc3)nc2c1 | 73.9% | 74.3% | 81.8% | 80.1% | 67.2% | 50.4% | 53.1% | 85.6% | 90.2% | 104%
CCCCCCCOc1cccc(/C=C2\N=C3SCCCN3C2=O)c1 | 87.5% | 88.9% | 91.2% | 92.8% | 91.1% | 85.3% | 90.1% | 79.6% | 96.2% | 100%
CCOC(=O)c1cc(C(=O)OCC)c(C)nc1C | 102% | 104% | 99% | 103% | 103% | 98.2% | 107% | 103% | 107% | 112%
COc1ccc(CNc2c3ccccc3nc3ccccc23)cc1F | 11% | 12.2% | 42.5% | 28% | 26.9% | 30.4% | 36.5% | 42.4% | 1.25% (active) | 46.7%
CC(C)(C)c1ccc(OC(=O)Nc2ccccc2)cc1 | 104% | 101% | 106% | 109% | 101% | 96.3% | 104% | 110% | 102% | 122%
O=c1c2cc(Cl)ccc2oc2ccc(OCCCCCN3CCCCCC3)cc12 | 30% | 5.64% (active) | 92.3% | 91.5% | 69.2% | 83.2% | 62.9% | 85.4% | 73.2% | 107%
CCc1c(C)c2ccc(O)c(-c3cc(-c4ccccc4)c(C#N)c(=O)[nH]3)c2oc1=O | 96.5% | 125% | 52.7% | 108% | 100% | 107% | 94.7% | 77.3% | 93.1% | 107%
Fc1ccc(-c2cnc3nonc3n2)c(F)c1 | 78.3% | 113% | 96.4% | 92.5% | 111% | 73.3% | 96.2% | 87.6% | 93.1% | 101%
COCc1nc(NS(=O)(=O)c2ccc(N)cc2)nc(C)c1Br | 97.7% | 88.6% | 89.4% | 108% | 103% | 101% | 102% | 101% | 94.1% | 105%
CC(=O)NC1C(O[C@H]2C[C@H]3[C@@H]4CC=C5C[C@@H](O)CC[C@]5(C)[C@H]4CC[C@]3(C)[C@H]2[C@H](C)C(=O)CCC(C)C)OCC(O)C1O (stereo partly specified) | 30.5% | 36.8% | 37.8% | 57.5% | 28% | 26.5% | 24.8% | -20.3% (active) | 27.2% | -14.3% (active)
Cc1ccccc1C1CC(=O)c2ccccc2C1C (stereo unspecified) | 96.9% | 100% | 85% | 94.5% | 88.5% | 99.4% | 105% | 87.4% | 100% | 107%
O=C(Cc1ccc([N+](=O)[O-])cc1)Oc1ccccc1 | 104% | 104% | 102% | 103% | 107% | 93.1% | 105% | 101% | 107% | 112%
COc1cc([N+](=O)[O-])cc(OC)c1OC | 107% | 96% | 92.2% | 114% | 106% | 94.9% | 113% | 101% | 100% | 104%
CN(C)CCNC(=O)n1cc(-c2ccncc2)c(-c2cc(O)cc(Cl)c2)n1 | 77.1% | 88.5% | 103% | 106% | 81.6% | 112% | 77.3% | 36.4% | 76.3% | 35.2%
